Most compounds without a hit are left out; they make up all but 2% or so of the library.
PrPC TRFRET – inhibitors of human cell surface prion protein PrPC, primary screen, cell-based, TR-FRET; TR-FRET read-out; 370,000 compounds, 0.43% hits; AID 720596, 2013; inhibition, % at 13.8 µM; in the data active = inhibition above about 24%; note: 0% = median of the test wells and 100% = reference compound wells
PfHsp40 yeast – rescue of yeast from PfHsp40 toxicity, primary screen, S. cerevisiae, ATP luminescence. S. cerevisiae expressing PfHsp40, growth rescue. growth rescue, % at 12.5 µM. 340,000 compounds, 0.68% hits; in the data active = growth rescue above about 28%, passing the limit was not always enough; inconclusive = no clear call, values can overlap the other calls;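 note: yeast W303a lacking pdr1 and pdr3 grown in galactose medium; growth measured after three days at 30 °C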
CCHFV vOTU inh – CCHFV vOTU protease inhibitors, primary screen, biochemical, Pep-AMC substrate, fluorescence | Crimean-Congo hemorrhagic fever virus L polyprotein viral ovarian tumor (vOTU) protease … | inhibition, % at 11.5 µM | 370,000 compounds, 0.55% hits | AID 651958, 2012; in the data active = inhibition above about 30%; note: 0% = vehicle wells with enzyme and 100% = no enzyme wells
BJeLR viability – MLPCN primary cell-based screen for lethality selective to Ras in HRASV12 cells. inhibition, % (no concentration beside the values). BJeLR (HRASV12) viability, CellTiter-Glo ATP luminescence, 48 h. 300,000 compounds, 0.17% hits; in the data active = inhibition above about 50%; inconclusive = no clear call, values can overlap the other calls
Yp Topo-I inh – Yersinia pestis topoisomerase I inhibitors, primary screen, biochemical, cleavage product accumulation, plate reader, single point | DNA topoisomerase I (Yersinia pestis CO92) | Y. pestis Topo-I cleavage product accumulation | activity, % at 10 µM | 360,000 compounds, 0.064% hits | AID 504884, 2011; in the data active = activity above about 50%, passing the limit was not always enough; inconclusive = no clear call, values can overlap the other calls
PrP UTR inh – inhibition of PrP 5' UTR reporter expression; cell-based PrP 5' UTR mRNA reporter, plate reader; inhibition, % (no concentration beside the values); 340,000 compounds, 0.35% hits; AID 488862, 2010; in the data active = inhibition above about 52%; note: 0 = median of the neutral control wells
PrP 5UTR single – prion 5' UTR mRNA inhibition, cherry-pick retest; shares compounds with PrP UTR inh; inhibition, % at 2.5 µM; cell-based prion protein 5' UTR reporter, plate reader; AID 504592, 2011; 1,100 compounds, 48% hits; in the data active = inhibition above about 54%; inconclusive = no clear call, values can overlap the other calls
Numbers without * were called inactive; ? = inconclusive; . = not tested or not shown.

SMILES	PrPC TRFRET	PfHsp40 yeast	CCHFV vOTU inh	BJeLR viability	Yp Topo-I inh	PrP UTR inh	PrP 5UTR single
NC(=O)c1ncn([C@@H]2O[C@H](C(=O)N[C@H](Cc3ccccc3)C(=O)O)[C@@H](O)[C@H]2O)n1	-1.1	.	3.6	.	.	.	.
S=C(Nc1ccccc1)Nc1ccc(OCc2ccc(Cl)cc2Cl)cc1	5.6	0.0	-1.1	0.9	7.4	89.0*	87.2*
CNC(=O)Oc1ccc(-c2cn3cc(C)ccc3n2)cc1	-0.1	-1.7	-19.4	16.7	-0.5	57.1*	53.9*
Cc1ccc(Nc2nc(-c3c(C)nc4ccccn34)cs2)cc1	39.0*	0.3	11.4	31.5	-8.5	59.4*	82.5*
N#C/C(=N\Nc1ccccc1Cl)C(=O)c1ccccc1	-8.5	-1.2	-3.9	3.3	8.8	-5.6	.
CC(=O)NCCC(=O)NCC1(N(C)Cc2ccccc2)Cc2ccccc2C1	1.7	-1.9	-4.6	-4.2	-0.6	-49.8	.
CCCC1CCC2(CCCN2CCOC(=O)Nc2ccc(Br)cc2)CC1 (stereo not given)	-0.7	.	.	.	.	.	.
COC(=O)[C@]12C[C@H](CC(=O)N3CCCCC3)C(=O)N(CCC3=CCCCC3)C1=C[C@H](C(C)(C)C)O[C@@H]2C	9.3	.	19.4	.	.	.	.
Cn1c(O)c(C=NC2CCCCC2)c(=O)[nH]c1=S	6.2	-0.2	8.8	21.6	2.2	53.1*	-21.1
Cc1ccc(CCC(=O)Nc2ncc(Cc3cccc(Cl)c3Cl)s2)o1	-1.4	-1.0	-0.5	50.4	3.3	53.0*	88.7*
Cc1csc(NC(=O)CCc2c(C)nc3cc(-c4ccc(Cl)cc4)nn3c2C)n1	-0.8	4.6	-5.6	.	9.4	50.3*	59.2*
CC(=O)c1c(C)[nH]c(C(=O)Nc2nc(C)cs2)c1C	-1.3	0.3	19.4	3.1	0.4	65.2*	43.5
Nc1ncnc(Oc2cccc3cccnc23)c1[N+](=O)[O-]	-13.9	-0.1	23.2	-0.1	1.6	67.4*	31.9
C[C@H](CO)N1C[C@H](C)[C@@H](CN(C)C(=O)Nc2ccccc2)Oc2c(NC(=O)c3ccncc3)cccc2C1=O	-3.7	0.7	2.3	.	-4.1	62.4*	-25.1
O=C(/C=C/c1cccc([N+](=O)[O-])c1)Nc1cc(C(=O)O)cc(C(=O)O)c1	-50.7	0.7	-2.7	-4.5	-1.8	-10.2	.
COc1cc(O)c(C(=O)O)c(-c2cc(O)c(O)cc2C)c1	8.4	1.5	3.9	-10.7	2.9	68.3*	-16.2
COc1ccc(-c2nc(-c3ccccn3)no2)cc1	-8.8	0.6	3.4	.	3.7	91.5*	90.9*
O=C(Cc1ccccc1)N/N=C/c1cc(Br)cc(Br)c1O	-0.8	-0.4	-13.4	-0.3	-1.5	-4.5	.
CCOc1ccc(CN2C(=O)c3ccccc3C2=O)cc1C(=O)Nc1nnc(SCC)s1	1.3	0.2	3.3	13.2	1.3	-10.6	.
CC(C)(C)C(=O)OC12CCCN(C1)/C(=C/c1ccccc1)C2 (stereo not given)	-0.8	.	4.9	.	.	.	.
COc1ccc(OC)c(N/C=C/C(=O)c2ccccc2)c1	5.2	-0.6	-0.5	18.6	-5.2	80.8*	61.0*
COc1ccc(/C=N/NC(=O)c2[nH]c3ccc(Br)cc3c2-c2ccccc2)cc1	7.5	0.1	-10.5	55.1*	13.8	68.1*	80.9*
CCCCNC(=O)C[C@@H]1C(=O)N(CCc2ccc(Cl)cc2)/C2=C/CCCCC[C@@]21C(=O)OCC	8.0	.	11.9	.	.	.	.
COC(=O)[C@]12C[C@H](CC(=O)NCc3ccccc3)C(=O)N(Cc3ccccc3)C1=C[C@H](C(C)(C)C)O[C@@H]2C	-0.4	.	20.9	.	.	.	.
c1ccc(-c2cn3nc4c(nc3n2)CCCC4)cc1	1.6	-0.8	23.6	13.1	-7.0	67.4*	37.0
SMILES	PrPC TRFRET	PfHsp40 yeast	CCHFV vOTU inh	BJeLR viability	Yp Topo-I inh	PrP UTR inh	PrP 5UTR single
Cc1cc2c(c(=O)o1)[C@@]1(C(=O)N(C)c3cccc(Br)c31)C1=C(CCCC1=O)O2	-1.5	.	-1.2	.	.	.	.
O=C(NCC(c1cccnc1)N1CCN(c2ccc(F)cc2)CC1)C1CCCCC1 (stereo not given)	-1.1	69.8*	-8.2	3.7	-4.1	69.5*	-13.2
CC(C)(C)n1nnnc1C(c1cccs1)N1CCCC2(CCCCC2)C1 (stereo not given)	1.9	0.9	-9.4	-4.7	-0.1	-18.3	.
CC(=O)N/C(=C\c1ccccc1)C(=O)OCc1ccccc1	-3.1	-0.6	6.0	-4.9	-1.7	71.5*	-21.7
CCN(C(=O)[C@@H](C)[C@@H](O)c1ccc(Cl)cc1)c1ccccc1	7.2	.	15.1	.	.	.	.
CCc1ccn2cc(-c3cc(-c4ccccc4)no3)nc2c1	15.9	12.0	2.2	8.4	-0.8	71.3*	82.5*
COC(=O)[C@H](C(C)C)N1Cc2nnn(Cc3ccccc3)c2C=CS1(=O)=O	-1.1	.	1.6	.	.	.	.
Cc1sc2ncnc(SCC(=O)NNC(=O)c3ccco3)c2c1C	21.1	-0.2	-10.2	-0.7	-7.8	-28.2	.
CCN(CC(O)Cn1c2ccccc2c2ccccc21)S(=O)(=O)c1ccc(C)cc1 (stereo not given)	4.7	9.9	7.8	2.3	17.9	-15.2	.
O=C(Nc1nnc(-c2cccs2)s1)c1cccc(F)c1	2.4	-0.5	-12.3	.	-6.9	74.1*	-44.5
CCOC(=O)Cn1cc(CN2C(C(=O)OC)CN(C3CC3)CCS2(=O)=O)nn1 (stereo not given)	-11.1	.	-2.0	.	.	.	.
CC(C)C1=CC2C3C(=O)N(c4ccccc4)C(=O)C3C1C(=O)C2(C)O (stereo not given)	-3.3	.	-6.5	.	.	.	.
COc1ccc(NC2Oc3cc4c(cc3C(c3cc(OC)c(OC)c(OC)c3)C2C)OCO4)cc1 (stereo not given)	8.6	-0.7	8.5	.	-5.4	60.9*	35.9
COc1cc2cc(C(=O)N3CC(COS(C)(=O)=O)c4ccc(O)cc43)[nH]c2c(OC)c1OC (stereo not given)	.	63.4*	.	.	-4.3	96.5*	97.5*
CN(CC(=O)Nc1ccccc1Cl)C(=O)C1CCN(S(=O)(=O)c2ccc3c(c2)OCCO3)CC1	-9.2	0.2	17.1	9.3	13.1	-4.9	.
O=C(Nc1ccc(N2C(=O)[C@@H]3[C@H](C2=O)[C@@H]2C=C[C@H]3C2)c(Cl)c1)c1ccccn1	6.6	.	.	.	.	.	.
CC(C)(C)OC(=O)N1CCC(N[C@@H](Cc2c[nH]c3ccccc23)C(=O)NCC(c2ccccc2)c2ccccc2)(C(=O)NC2CCCCC2)CC1	12.3	.	.	.	.	.	.
COc1ccc(C(=O)CSc2nnc(-c3cccs3)o2)cc1OC	-5.3	.	-9.9	.	.	.	.
CN(C(=O)OC(C)(C)C)c1ccc(-c2nc3ccccc3s2)cc1	-7.8	0.7	-15.8	16.7	35.4	89.7*	88.3*
